# From PubChem BioAssay
# sEH inhibitor = soluble epoxide hydrolase (human) inhibition | recombinant human sEH enzymatic activity assay | inhibition, % at 2 µM | 91,000 tested, 0.34% active | AID 707; in the data active = inhibition above about 80%
# Target sequence (P34913 whole entry, looked up): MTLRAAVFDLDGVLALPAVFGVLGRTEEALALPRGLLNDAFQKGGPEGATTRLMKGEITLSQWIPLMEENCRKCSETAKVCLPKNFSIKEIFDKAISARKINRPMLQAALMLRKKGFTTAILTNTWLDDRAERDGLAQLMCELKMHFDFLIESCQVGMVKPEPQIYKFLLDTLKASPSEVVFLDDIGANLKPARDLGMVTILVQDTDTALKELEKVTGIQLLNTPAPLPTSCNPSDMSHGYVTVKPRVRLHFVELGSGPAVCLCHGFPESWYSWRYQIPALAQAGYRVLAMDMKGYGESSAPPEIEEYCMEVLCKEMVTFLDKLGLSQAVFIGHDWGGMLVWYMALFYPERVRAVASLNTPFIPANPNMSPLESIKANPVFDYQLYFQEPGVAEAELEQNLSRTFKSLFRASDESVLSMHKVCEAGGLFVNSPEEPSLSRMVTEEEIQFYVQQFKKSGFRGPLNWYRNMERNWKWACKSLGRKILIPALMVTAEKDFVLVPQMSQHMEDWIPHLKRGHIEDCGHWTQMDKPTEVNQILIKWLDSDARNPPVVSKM
# MRP1 act = MRP-1 activation; H69AR cells + doxorubicin, viability rescue, CellTiter-Glo; viability increase, % at 10 µM; 140,000 tested, 0.61% active; AID 799;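 active = viability gain under doxorubicin at or above a set limit, the compound median plus 3 SD, cut at about 4.7% in these data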;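 note: MRP-1 overexpressing cells given doxorubicin 25 µM after compound pretreatment; 18-22 h compound pretreatment then 72 h with doxorubicin before readout; 0% = doxorubicin-only wells and 100% = vehicle-treated cells without doxorubicin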
# sEH activator = activators of human soluble epoxide hydrolase; purified human sEH enzymatic activity, activator screen; activation, % at 2 µM; 91,000 tested, 0.04% active; in the data active = activation above about 37%
# Calb biofilm kill = kills Candida albicans biofilms; inhibition, % at 6 µM; C. albicans biofilm + clotrimazole, Alamar Blue; 85,000 tested, 0.14% active;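 active = inhibition above 20%; inactive = inhibition below 20%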;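 note: preformed 24 hr biofilms exposed to compound for 48 hr; 0% = biofilm without compound and 100% = blank killed by clotrimazole plus chlorhexidine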
# MRP resist rev = reverses drug resistance mediated by MRP; 85,000 tested, 0.04% active; AID 602; H69AR cells + 2 uM doxorubicin, CellTiter-Glo, 72 h; differential viability (reversal), % at 10 µM;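 active = viability drop by adding the cancer drug above about 55%, with treated viability meeting a 40% cutoff, limit read from the data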;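 note: viability without doxorubicin minus viability with 2 µM doxorubicin for each compound; larger differential means the compound sensitizes cells more to doxorubicin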
# * hit, by the source's call; · = no result shown. A selection: hits, their analogues and other compounds. The true share with any hit is near 0.87%.
SMILES,sEH inhibitor,MRP1 act,sEH activator,Calb biofilm kill,MRP resist rev
COc1ccc(OCCCC(=O)NCC(C)C)cc1,19,0,-19,64*,-2
CCC(Oc1ccccc1)C(=O)Nc1nnc(C(F)(F)F)s1 (stereo not given),7,10*,-4,3,9
Nc1c(C(=O)Nc2ccccc2)sc2nc(-c3ccco3)ccc12,-8,-4,10,10,-17
Cc1cnn(-c2cc(Oc3ccccc3)ncn2)c1,-14,4.8*,14,0,4
CCN(CCNC(=O)Nc1ccc(Cl)cc1)c1ccccc1,86*,-3,-86,9,-7
O=C(NCCc1ccccc1)NC1CCCCC1,82*,0,-82,3,11
CCCCCCC1CC(CSc2ncn[nH]2)OC1=O (stereo not given),·,7.2*,·,7,1
Cc1cc(SCC(=O)c2cccs2)nc2ccccc12,·,-4,·,·,·
CCc1ccc(-c2nc(-c3ccncc3)no2)cc1,8,5.8*,-8,8,11
O=C(NCc1cccs1)C1CCC(CNS(=O)(=O)c2cccc3nsnc23)CC1 (stereo not given),74,-2,-75,5,5
Cc1cc(Br)cn2ccnc12,1,-1,-1,·,·
Cc1cccc(OCc2nc(-c3nonc3N)no2)c1C,·,5.2*,·,4,-18
O=P(Cc1ccccn1)(c1ccccc1)c1ccccc1,6,-2,-8,·,·
CC(=O)Nc1ccc(-n2c(C)c(C(C)=O)c(C(C)=O)c2C)cc1,·,0,·,4,15
Cn1c(=O)c2c(nc(CN3CCN(Cc4ccccc4)CC3)n2Cc2ccc(Cl)cc2)n(C)c1=O,-7,-3,11,16,-22
CCC(=O)N1CCc2cc(S(=O)(=O)CCC(=O)NCCC3=CCCCC3)ccc21,86*,-1,-87,6,14
COc1ccc(/C=N/OCC(=O)Nn2c(C)nc3ccccc3c2=O)cc1,·,-1,·,·,·
CCOC(=O)c1c(C)oc2c1c(C(c1cccnc1)N1CCOCC1)c(O)c1ccccc12 (stereo not given),·,-6,·,·,·
Cc1ccc(C(=O)Nc2nc(=O)n(C(=O)CC(C)C)s2)cc1,·,3,·,·,·
COc1ccccc1-n1c(SCC(=O)Nc2ccc(F)cc2)nc2c(c1=O)SCC2,·,-3,·,5,-32
COc1ccc(C(=O)Nc2ccc(C)cc2C(=O)c2ccccc2)c(OC)c1,·,0,·,·,·
O=C(COC(=O)c1ccccc1)Nc1cc(Cl)ccc1Oc1ccccc1,·,3,·,·,·
O=C1c2cccc3cccc(c23)C(=O)N1CC1CCN(S(=O)(=O)c2ccc(F)cc2)CC1,·,2,·,·,·
O=C(Cn1ncc(Cl)c(Cl)c1=O)N1CCN(S(=O)(=O)c2ccc3ccccc3c2)CC1,·,-6,·,·,·
Cc1sc2nc(C3CC3)nc(N3CCN(S(=O)(=O)c4ccc(F)cc4)CC3)c2c1C,-4,6.6*,2,-3,-21
SMILES,sEH inhibitor,MRP1 act,sEH activator,Calb biofilm kill,MRP resist rev
O=C(NCc1ccc(N2CCCC2=O)cc1)NC1CCCCC1,80*,0,-80,6,-1
CCCCOc1ccc(CSc2ncn[nH]2)cc1,2,9.8*,-5,10,13
CCN(CC)c1nc(OCCNC(=O)Nc2ccccc2)nc(N(CC)CC)n1,10,-1,-8,-3,-18
COc1ccccc1C(=O)Oc1ccc(C(C)C)cc1,-6,-3,3,58*,-4
Nc1ccc(C(=O)OCC(=O)N2CCc3ccccc3C2)cc1[N+](=O)[O-],·,-1,·,·,·
CCn1cc(C(=O)O)c(=O)c2cc(F)c(N3CCNCC3)nc21,·,·,·,22*,-3
Cc1ccc(C(=O)NC(C)c2ccc(F)cc2)cc1 (stereo not given),·,6.3*,·,·,·
C/C(=N\NC(=O)Cc1cccn1C)c1cccc2ccccc12,82*,-1,-82,5,2
CS(=O)(=O)Nc1nnc(Cc2ccccc2)s1,-11,7.9*,14,4,-10
CN(CC(=O)NCCc1ccc(Cl)cc1)S(=O)(=O)c1ccc2c(c1)c(=O)n(C)c(=O)n2C,-6,6.1*,5,13,4
CC1CCCCN1S(=O)(=O)c1ccc(NC(=O)c2cccc(-n3cnnn3)c2)cc1 (stereo not given),·,-5,·,9,3
CCOc1ccc(Cn2nnc(C(=O)NCCc3ccc(Cl)cc3)c2N)cc1,8,5.1*,-7,2,2
Cn1nnc(NC(=O)COc2ccc(C3CCCCC3)cc2)n1,10,5.3*,-6,0,13
O=C(NCc1ccccc1)c1ccc(C(=O)N(C2CCCCC2)C2CCCCC2)cc1,13,-3,-13,76*,8
O=C(Cn1cc([N+](=O)[O-])cn1)Nc1ccn(Cc2c(F)c(F)c(F)c(F)c2F)n1,-4,0,6,·,·
COc1ccc(C(=O)NCc2ccc(-c3nc4ccccc4s3)cc2)cc1,19,7.5*,-17,·,·
Cc1nn(Cc2ccccc2)c(C)c1NC(=O)c1noc2c1CCc1ccccc1-2,-10,6.5*,8,7,18
COc1cccc(Cn2nnc(C(=O)NCCc3ccc(Cl)cc3)c2N)c1,28,5,-30,11,-13
CC1CCCCN1C(=S)Nc1ccc2nc3n(c(=O)c2c1)CCCCC3 (stereo not given),·,-2,·,·,·
CCOc1ccc2c(c1)c(N=O)c(O)n2C,·,6.0*,·,·,·
O=C(NC1CC2CCCC(C1)N2C1CC1)NC12CC3CC(CC(C3)C1)C2 (stereo not given),99*,·,-99,3,-3
CCCOC(=O)c1c(-c2ccc(C)cc2C)csc1NC(=O)C1C2CCC(O2)C1C(=O)O (stereo not given),·,-3,·,·,·
CCOc1c(Cl)cc(CNCC(C)C)cc1OC,4,-2,-4,59*,10
CCOC(=O)c1sc(NC(=O)c2ccc(Cl)s2)cc1C,91*,-1,-91,17,-3
Nc1ccc(C(=O)OCC(=O)N2c3ccccc3Sc3ccccc32)cc1[N+](=O)[O-],·,8.7*,·,·,·
SMILES,sEH inhibitor,MRP1 act,sEH activator,Calb biofilm kill,MRP resist rev
O=C1OC(Nc2ccccn2)c2ccccc21 (stereo not given),-4,32*,8,3,-17
COc1cccc(C(=O)NC(=S)Nc2nnn(C)n2)c1,·,1,·,·,·
CCOc1ccc(NC(=O)NCC2CCN(c3ccc(OC)cc3)C2)cc1 (stereo not given),88*,0,-88,-2,8
CCCCOc1ccc(CSc2n[nH]c(C)n2)cc1,4,0,-1,-3,8
Oc1c(C=Nc2cccc3cccnc23)sc2ccccc12,3,-6,-5,6,-6
Cc1ccc(NC(=O)CSC2=NCCN2)cc1,·,-1,·,·,·
Cc1ccc(-c2cc(C(=O)NCc3ccccn3)c3ccccc3n2)cc1C,3,-2,0,·,·
CC(=O)Oc1ccc(N2C(=O)C3C4C=CC(C5CC45)C3C2=O)cc1[N+](=O)[O-] (stereo not given),·,-2,·,·,·
N#Cc1nc(-c2ccc(OCc3ccccc3)cc2)oc1NCc1cccnc1,-8,-3,6,6,-12
O=C(O)CCNC(=O)c1ccc(Br)o1,·,0,·,-3,-1
O=C(CSCc1ccc(Cl)cc1)N/N=C/c1ccccc1,50,4.8*,-48,·,·
CN(C)S(=O)(=O)c1ccc(C(=O)NCc2ccccc2)cc1,6,0,-5,4,-9
